Measurements taken from ChEMBL document CHEMBL3433997, “St. Jude Leishmania screening dataset” (2016).

Assays:
Assay type in all cases: functional
[1] = target: Solute carrier family 2, facilitated glucose transporter member 1 (Homo sapiens) (UniProt P11166); assay: ST_JUDE_LEISH: Cytotoxicity at 2uM final concentration against transgenic Leishmania Mexicana promastigotes LmGLUT1 that are glucose transport deficient and complemented with the human glucose transporter GLUT1. Activity is measured by DNA content using SYBR green in vitro
[2] = target: Hexose transporter 1 (Plasmodium falciparum) (UniProt O97467); assay: ST_JUDE_LEISH: Cytotoxicity at 2uM final concentration against transgenic Leishmania Mexicana promastigotes LmPfHT that are glucose transport deficient and complemented with the Plasmodium falciparum hexose transporter. Activity is measured by DNA content using SYBR green in vitro
[3] = target: Glucose transporter (Leishmania mexicana) (UniProt O61059); assay: ST_JUDE_LEISH: Cytotoxicity at 2uM final concentration against transgenic Leishmania Mexicana promastigotes LmGT2 that are glucose transport deficient and complemented with the L. Mexicana glucose transporter 2. Activity is measured by DNA content using SYBR green in vitro

Chain of Solute carrier family 2, facilitated glucose transporter member 1 (Homo sapiens) (P11166 whole entry): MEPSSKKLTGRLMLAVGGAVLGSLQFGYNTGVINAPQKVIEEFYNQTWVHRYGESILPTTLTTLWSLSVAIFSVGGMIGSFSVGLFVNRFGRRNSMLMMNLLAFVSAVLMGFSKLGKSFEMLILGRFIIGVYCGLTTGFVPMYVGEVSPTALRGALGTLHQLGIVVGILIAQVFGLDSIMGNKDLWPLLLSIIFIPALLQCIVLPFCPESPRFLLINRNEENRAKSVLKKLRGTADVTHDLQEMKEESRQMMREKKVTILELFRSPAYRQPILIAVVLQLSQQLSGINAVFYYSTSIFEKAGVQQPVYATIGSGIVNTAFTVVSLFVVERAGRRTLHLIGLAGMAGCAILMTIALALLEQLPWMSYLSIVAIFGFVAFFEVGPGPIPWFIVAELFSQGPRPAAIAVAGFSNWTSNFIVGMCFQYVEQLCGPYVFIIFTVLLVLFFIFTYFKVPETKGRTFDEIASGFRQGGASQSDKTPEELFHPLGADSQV

Row | SMILES | inhibition [1] [%] | inhibition [2] [%] | inhibition [3] [%]
1 | COc1cccc2cc(C(=O)N[C@@H](CC(C)C)C(=O)N[C@H](/C=N/NC(=O)Cc3cccnc3)CCc3ccccc3)oc12 | 3.03 | 5.36 | 1.75
2 | COc1ccc(Cl)cc1N1CCN(CCCNC(=O)c2ccc(-c3nc4cc(Cl)c(C)cc4[nH]3)s2)CC1 | 4.06 | 1.78 | 1.42
3 | COc1cc(C(=O)NC2CCc3ccccc32)cc(Cl)c1OC (stereo not given) | -4.04 | -0.96 | -0.41
4 | CC1(C)N=C(N)N=C(N)N1c1ccc(Cl)cc1 | 5.04 | 4.91 | 4.69
5 | Cc1[nH]c(C)c(-c2cc3ccccc3o2)c(=O)c1Cl | 0.9 | 1.79 | 0.5
6 | CCN1CCCC(Nc2ccnc3cc4ccccc4cc23)C1 (stereo not given) | 4.12 | 4.34 | 4.81
7 | COc1ccc(NC(=O)[C@H](Cc2ccccc2)Nc2cc(C)nc(NCc3ccccc3C)n2)cc1 | 4.42 | 5.01 | 2.59
8 | O=C(Nc1cccc(CN2CCCN(Cc3ccc(O)cc3)CC2)c1)c1ccc2ccccc2n1 | 2.74 | 2.83 | -3.88
9 | CCOc1ccc(Br)cc1/C=C/C(=O)Nc1ccc(C2CCN(C)CC2)cc1 | 9.52 | 7.2 | 5.47
10 | Cc1cccc2nc(-c3ccc(-c4ccc(CNC(C)C)cc4)cc3)[nH]c12 | 21.6 | 25.1 | 15.7
11 | CCN(CC)S(=O)(=O)c1cc(-c2ccc(=O)n(CC(=O)c3ccc(C)cc3)n2)ccc1C | 4.68 | 6.23 | 2.45
12 | Cc1cc(CN2CCCN(c3ccc4c(c3)CCN(Cc3ccc(-c5ncc[nH]5)cc3)CC4)CC2)n(C)n1 | -0.3 | -1.47 | -3.2
13 | O=C(NCc1ccc(C(=O)NC2CCCCC2)cc1)c1ccc(O)c(-c2ccc(Cl)c(Cl)c2)c1 | 2.46 | 1.38 | 1.41
14 | CS(=O)(=O)N1CC2(CCN(CCC(NC(=O)NCc3ccccc3Cl)c3ccc(Cl)c(Cl)c3)CC2)c2ccccc21 (stereo not given) | 1.26 | 1.46 | 1.78
15 | CCCc1cc(=O)[nH]c(-n2nc(C)cc2NC(=O)C(CC)c2ccccc2)n1 (stereo not given) | 35 | 38.3 | 4.69
16 | CCOC(=O)C1=C(C)NC2=C(C(=O)C(C(=O)OC)C(C)C2)C1c1cc(Br)c(OCC)c(OC)c1 (stereo not given) | 8.37 | 6.84 | 6.67
17 | COc1ccc2[nH]ccc(=NN=Cc3ccc(Cl)cc3)c2c1 | 1.86 | 3.19 | 0.32
18 | CCOc1ccc(Br)cc1/C=C/C(=O)Nc1ccc2c(c1)CN(C)CCC2 | 4.12 | 5.18 | 4.34
19 | CCCC(C)c1ccc(N2C(N)=NC(N)=NC2(C)C)cc1 (stereo not given) | 2.85 | 2.75 | 0
20 | CC1CCCN(S(=O)(=O)c2ccc(NC(=O)c3cc(-c4ccccc4O)n[nH]3)cc2)C1 (stereo not given) | 1.49 | 3.54 | 0.62
21 | FC(F)(F)c1ccc2[nH]c(-c3ccc(-c4ccc(CNCCN5CCNCC5)cc4)s3)nc2c1 | 9.4 | 10.4 | 9.03
22 | O=C(Nc1cccc(CN2CCN(Cc3cccc(O)c3)CC2)c1)c1ccc(Cl)c(Cl)c1 | -1.71 | -0.84 | -1.62
23 | CCC(=O)c1cc(C(=O)NCCc2cccc(OC)c2)ccc1OC | 12.4 | 11.3 | 11.3
24 | Cc1ccc(Oc2ccc(CNc3nc(Nc4cccc(F)c4)nc(Nc4cccc(F)c4)n3)cc2)cc1 | 8.54 | 8.04 | 4.75

Row | SMILES | inhibition [1] [%] | inhibition [2] [%] | inhibition [3] [%]
25 | Cc1ccc(C(=O)Nc2ccc(F)c(F)c2F)cc1S(=O)(=O)N1CCCCC1 | 4.08 | 3.47 | 0.7
26 | O=C(NCc1cccc(F)c1)Nc1cccc(-c2ccc(-c3nc4cc(F)ccc4[nH]3)cc2)c1 | 2.2 | 3.53 | 6.86
27 | FC(F)(F)c1ccc2[nH]c(-c3ccc(-c4ccc(CN5CCN(c6cnccn6)CC5)cc4)cc3)nc2c1 | 12.9 | 10.6 | 7.09
28 | CCOc1c(OC)ccc2c1CCN(CCN1CCC(CNC(=O)c3ccc(-c4ccc(C#N)cc4)cc3)CC1)C2 | -1.08 | -0.26 | 1.45
29 | Nc1c(I)cc(C(=O)Nc2ccc3nc4c(c(N)c3c2)CCCC4)cc1I | 2.52 | 1.16 | 1.17
30 | CCn1nc(C(=O)NC2CCOc3ccccc32)c2ccccc2c1=O (stereo not given) | -1.12 | -0.92 | -3.49
31 | C[C@H]1CN(Cc2cccc(-c3cc(CNC(=O)c4cccc(CC5CCN(C)CC5)c4)ccc3F)c2)CCN1C | 0.87 | 0.27 | -3.42
32 | NS(=O)(=O)c1ccc(CNC(=O)c2cnc3c(O)cccc3c2Nc2cccc(NC(=O)c3ccc(Cl)c(Cl)c3)c2)cc1 | 5.22 | 5.59 | 5.34
33 | Cc1nnsc1C(=O)Nc1cccc(-c2cccc(-c3nc4cccc(C)c4[nH]3)c2)c1 | -0.36 | -1.04 | -5.1
34 | O=C(NC1CCCCCC1)C1CCCN(C(=O)c2ccc(O)c(-c3ccc(Cl)c(Cl)c3)c2)C1 (stereo not given) | 3.16 | 2.31 | 2.57
35 | COc1ccc(N2CCN(CCCNC(=O)c3ccc(NC(=O)c4cc(Cl)cc(Cl)c4)cc3)CC2)c(OC)c1 | 4.49 | 0.82 | 3.87
36 | O=C(COc1ccccc1Cl)N1CCc2cc3nccc(N4CCN5CCC[C@H]5C4)c3cc21 | 6.5 | 5.14 | 6.01
37 | COc1cccc(NC(=O)c2ccc(NCCCN3CC(C)CC(C)C3)c([N+](=O)[O-])c2)c1 (stereo not given) | 6.83 | 2.93 | 3.43
38 | CC(C)N1CCN(CCCNc2c3ccccc3nc3ccccc23)CC1 | 40.1 | 58 | 19
39 | CCc1ccccc1NC(=O)CN1CCN(c2ncnc3scc(-c4ccc(F)cc4)c23)CC1 | 1.81 | 3.65 | 2.87
40 | Cc1cc(N[C@@H](Cc2ccccc2)C(=O)NCCOc2ccccc2)nc(NCCc2ccccc2)n1 | 6.59 | 5.86 | 3.92
41 | Cc1cccc2nc(-c3cccc(-c4ccc(NC(=O)Nc5ccsc5)cc4)c3)[nH]c12 | 5 | 4.66 | 2.53
42 | CC(C)(CNCc1ccc(F)c(F)c1)c1nc(-c2ccnc(N)n2)c(-c2ccc(Cl)c(O)c2)[nH]1 | 3.92 | 1.07 | 2.56
43 | Cc1cc(NC(=O)Nc2ccc(C(C)(C)C)cc2)c2ccccc2n1 | 1.18 | 3.8 | -3.31
44 | CCOc1cc(-c2nnc3[nH]c(=O)n(C)c(=O)c3n2)ccc1OC(C)C | 2.56 | 2.55 | -1.04
45 | COc1cccc2c(N/N=C/c3ccccc3[N+](=O)[O-])cc(C)nc12 | 0.15 | 0.03 | 0.39
46 | COc1ccc(N2CCN(CCCN3CCN(C(=O)c4ccc(/C=C/c5ccc(Cl)c(Cl)c5)cc4)CC3)CC2)c(OC)c1 | 6.35 | 6.21 | 5.56
47 | CC(C)(C)CC(C)(C)c1ccc(O)c(C(=O)Nc2ccc([N+](=O)[O-])cc2)c1 | 1.13 | 1.55 | 0.23
48 | CC(C)C[C@H](NC(=O)c1cc2ccccc2s1)C(=O)N[C@H]1CCN(Cc2ccc(OC[C@@H]3CCCN3C)c(Cl)c2)C1 | 10.8 | 10.6 | 8.09

Row | SMILES | inhibition [1] [%] | inhibition [2] [%] | inhibition [3] [%]
49 | c1ccc(Oc2ccc(Nc3ccnc4ccc(-c5ccccn5)cc34)cc2)cc1 | 2.62 | 4.16 | 3.02
50 | Cc1cc(CN2CCC(N3CC(c4ccccc4)(c4ccccc4)OCC3=O)C2)ccc1O (stereo not given) | 0.59 | 0.87 | -3.65
51 | NC(=O)c1cccc(CN2Cc3ccccc3OC3(CCN(Cc4c[nH]c5cnccc45)CC3)C2)c1 | 0.63 | 1.28 | 0.09
52 | O=C(Nc1cccc(-c2ccc(CN3CCC(O)CC3)cc2)c1)c1cccc(Cl)c1 | 3.01 | 3.03 | 2.17
53 | COc1cc(Cc2cnc(N)nc2N)cc(OCCCOc2ccccc2)c1OC | 7.68 | 4.04 | 4.99
54 | OCCN1CCN(Cc2cccc(-c3cccc(-c4nc5cc(F)ccc5[nH]4)c3)c2)CC1 | 0.05 | 1.75 | -0.17
55 | COCCn1c(C)cc(C(=O)CN2C(=O)NC(C)(c3ccc(C(C)(C)C)cc3)C2=O)c1C (stereo not given) | -1.09 | 1.07 | 1.71
56 | CC(=O)Nc1ccc(C(=O)Nc2cccc(-c3cccc(-c4nc5cccc(C)c5[nH]4)c3)c2)cn1 | 4.29 | 3.64 | 1.41
57 | CCCCCCCCCn1c(NCc2cc(Cl)ccc2O)nc2ccccc21 | 2.6 | 1.33 | 0.42
58 | O=C(/C=C/c1ccc(Cl)c(Cl)c1)NCCCCCN1CCCN(C(=O)Nc2ccc(Cl)c(Cl)c2)CC1 | -0.96 | -0.4 | -0.85
59 | CC(C)CN1C(=O)C(c2ccc(F)c(F)c2)=C(O)C1c1ccccc1 (stereo not given) | 1.97 | 4.04 | -7.87
60 | Fc1cccc(COc2ccc(Nc3ncnc4sc(C#Cc5ncc[nH]5)cc34)cc2Cl)c1 | 0.39 | -0.11 | -0.59
61 | CC(C)Oc1cc2c(cc1NS(=O)(=O)c1ccc(-c3ccc(Cl)s3)cc1F)CCN(C)CC2 | 39.9 | 5.23 | 1.77
62 | O=C(N[C@H]1CCN(Cc2ccc(OCCN3CCNCC3)c3ccccc23)C1)c1ccc(Cl)c(Cl)c1 | 1.1 | 4.37 | 2.91
63 | Cc1cccc2nc(-c3cccc(-c4cccc(NC(=O)c5ccncc5)c4)c3)[nH]c12 | 3.32 | 3.01 | 4.27
64 | COc1ccc(C=CC(=O)Nc2ccc(N3CCCC3)cc2)cc1 | 1.15 | -1.95 | -1
65 | Cc1cc(-c2cccc(CNC3CCN(C)CC3)c2)ccc1S(=O)(=O)NCCN1CCCC1 | 0.26 | 0.15 | 0.59
66 | Cc1ccc(-c2ccc(Cl)cc2Oc2cnc(N)nc2N)o1 | 1.95 | 2.44 | 0.26
67 | O=C1CCCN1CCCNCc1cccc(-c2ccc(-c3nc4cc(C(F)(F)F)ccc4[nH]3)s2)c1 | 4.12 | 3.19 | 4.33
68 | O=C(Nc1cc(Oc2ccc(O)cc2)cc([N+](=O)[O-])c1)c1cc(-c2ccc(F)cc2)no1 | 2.24 | -1.36 | 1.6
69 | O=C(/C=C/c1ccc(Cl)c(Cl)c1)NCCCCCN1CCCC(CNS(=O)(=O)c2cccc(C(F)(F)F)c2)C1 (stereo not given) | -0.87 | -0.18 | -1.57
70 | COc1cccc(CNC(=O)c2cc(CNCc3ccccc3)ccc2-c2cccc(CNCc3ccc(-c4ccccc4)cc3)c2)c1 | 3.83 | 4.88 | 6.21
